From PubChem
ELG1 repair inh: ELG1-dependent DNA repair inhibition | AID 504467 | Potency, µM (highest dose often 46.1 µM), most hits filed as inhibitors | actives 2.3% (n = 330,000) | HEK293T ELG1-luciferase reporter, luminescence, 16 h; DNA damage induced by 5-fluorouridine; note: nearly all actives have a fitted effect of over 55% in size
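HEK293T cells expressing luciferase-tagged ELG1 (2,000/well) received 5-Fluorouridine plus compound or DMSO for 16 hr at 37 °C. Luciferase was read by ONE-Glo luminescence after 30 min at room temperature.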
Gal4-VP16 FLuc: counter-screen for ROR gamma inhibitors: Gal4-VP16 reporter; Drosophila S2 Gal4-VP16 UAS-luciferase, luminescence, 20 h; Potency, µM (titrated, usually from 53.6 µM), actives largely listed as inhibitors; actives 3.5% (n = 310,000); AID 2546;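 note: Gal4-VP16 expression switched on by copper sulfate through the metallothionein promoter; nearly all actives have a fitted effect of over 50% in size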
RORg inh: blocks mouse ROR gamma transcriptional activity; Drosophila S2 Gal4-RORgamma UAS-luciferase reporter, 20 h; actives 5.4% (n = 310,000); P51450; Potency, µM (highest dose often 53.6 µM), most hits filed as inhibitors; note: nearly all actives have a fitted effect of over 60% in size
Target sequence (P51450 whole entry, looked up, the tested form may be a part): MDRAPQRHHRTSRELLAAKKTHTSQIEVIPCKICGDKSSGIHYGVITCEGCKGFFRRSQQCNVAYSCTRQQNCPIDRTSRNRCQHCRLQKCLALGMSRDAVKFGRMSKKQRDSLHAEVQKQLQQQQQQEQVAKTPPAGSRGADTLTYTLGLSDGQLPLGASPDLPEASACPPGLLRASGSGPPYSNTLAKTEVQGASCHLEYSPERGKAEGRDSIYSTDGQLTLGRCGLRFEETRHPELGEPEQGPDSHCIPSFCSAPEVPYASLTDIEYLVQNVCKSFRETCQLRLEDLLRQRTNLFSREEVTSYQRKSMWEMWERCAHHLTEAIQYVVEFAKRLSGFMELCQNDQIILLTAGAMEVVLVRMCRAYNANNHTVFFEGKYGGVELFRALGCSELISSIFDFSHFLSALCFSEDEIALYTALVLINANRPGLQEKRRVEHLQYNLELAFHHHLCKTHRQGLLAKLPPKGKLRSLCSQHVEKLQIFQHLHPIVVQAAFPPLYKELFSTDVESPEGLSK
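Stable Schneider cell line, Gal4 DNA-binding domain fused to ROR gamma, UAS-luciferase. Cmpd 1 hr RT → CuSO4 700 uM final → 20 hr RT → luciferase reagent 10 min → luminescence.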
p53 reactivation: re-activators of mutant p53. H1299 p53-A138V BP100-luciferase reporter, luminescence, 24 h. Potency, µM (doses to about 92.2 µM), actives largely listed as activators. actives 0.063% (n = 320,000); note: nearly all actives have a fitted effect of over 45% in size
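H1299 (p53-null), stable ts p53-A138V + BP100-Luc; 1000 cells/well, Opti-MEM/10% FBS; cpd 4 pt, 1:5; 24 h, 37 deg C, 5% CO2; detection reagent 10 min RT; luminescence.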
Giardia killer: kills Giardia lamblia | Giardia lamblia trophozoite viability | activity change, % at 7.66 µM, hits read low | actives 0.15% (n = 340,000) | AID 540267; in the data active = activity change below about -80%; inconclusive = between about -30% and that limit;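 note: parasites exposed to compound for two days anaerobically before the ATP read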
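Media and compound were dispensed first, then trophozoites at 100 cells/well; plates sat 48 hrs at 37 deg C without oxygen before ATP luminescence reagent was added and read after 15-30 min at room temperature.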
BRCA1 expr up: BRCA1 expression activation. MCF7-BRCA1-FFLuc reporter, luminescence, 48 h; response scale: scaled: vehicle 0%, 10 µM genistein 100%. Potency, µM (doses to about 46.1 µM), actives largely listed as activators. actives 1.1% (n = 380,000); note: nearly all actives have a fitted effect of over 80% in size
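Quantitative HTS in MCF7 cells stably reporting BRCA1 expression via firefly luciferase. Compound treatment lasts 48 h at 37 °C in phenol-red free MEM. Activation is expressed relative to genistein at 10 microM and DMSO.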
Large screens that a line does not name were inactive. Most compounds without a hit are left out; they make up all but 7.6% or so of the library. Unless noted, calls come from the whole dose curve; as a rule, active = well fitted curve in the direction sought with a large enough effect; inconclusive = small, poorly fitted or top-dose-only effect, or another doubt; inactive = no such curve, though single readings can be large; an effect the other way counts as inactive or inconclusive.

CCCc1ccc2oc(C(=O)N3CCN(c4cnccn4)CC3)c(C)c2c1	none
Cc1ccc(CC(=O)Nc2ncc([N+](=O)[O-])s2)cc1	ELG1 repair inh inconclusive, Giardia killer -91, BRCA1 expr up inconclusive
C#CCOCCOCCOCCNc1nc(N2CCN(C(=O)[C@H]([C@@H](C)CC)n3cc([C@@H](N)Cc4ccc(O)cc4)nn3)CC2)nc(N2CCN(C(=O)[C@H](Cc3cc4ccccc4[nH]3)n3cc([C@@H](N)CC(C)C)nn3)CC2)n1	ELG1 repair inh inconclusive (no result: Gal4-VP16 FLuc, RORg inh)
CC(NC(=S)Nc1ccccc1Cl)C(c1ccccc1)N1CCOCC1 (stereo not given)	Gal4-VP16 FLuc inconclusive, RORg inh 3.98µM
NCCCCCCNS(=O)(=O)c1ccc2c(Cl)cccc2c1	Gal4-VP16 FLuc 28µM, RORg inh inconclusive (no result: ELG1 repair inh, p53 reactivation, Giardia killer)
COc1ccc2c(c1OC)C(=O)OC2Nc1nc(-c2ccc([N+](=O)[O-])cc2)cs1 (stereo not given)	ELG1 repair inh inconclusive, Gal4-VP16 FLuc inconclusive, BRCA1 expr up 13µM
COc1ccc(/C=C2\CCCC(C(=O)C(F)(F)F)=C2O)cc1OC	ELG1 repair inh inconclusive (no result: Giardia killer, BRCA1 expr up)
COc1ccc(OC)c(C2NC(=O)NC(C)=C2C(=O)Nc2ccc(C)cc2)c1 (stereo not given)	none
COc1cc(C(=S)N2CCOCC2)ccc1OC(=O)c1ccc([N+](=O)[O-])cc1[N+](=O)[O-]	Gal4-VP16 FLuc 13µM, RORg inh inconclusive
O=C1NC[C@@H](c2ccccc2)OC(=O)[C@@H](Cc2ccc(F)cc2)CC/C=C/C[C@H]1CC(=O)N(CCO)Cc1ccccc1	ELG1 repair inh 13µM (no result: Gal4-VP16 FLuc, RORg inh)
CN(C)c1ccc(-c2nnc(-c3ccccc3F)o2)cc1	ELG1 repair inh inconclusive, Gal4-VP16 FLuc inconclusive, RORg inh 11.2µM, BRCA1 expr up inconclusive (no result: p53 reactivation)
COc1ccc(C(NC(=O)C(C)C)c2ccc3cccnc3c2O)cc1 (stereo not given)	ELG1 repair inh 2.31µM, Gal4-VP16 FLuc 6.31µM, RORg inh 2.24µM
COCCn1c(N)c(C(=O)OCc2ccccc2)c2nc3ccccc3nc21	ELG1 repair inh inconclusive, Gal4-VP16 FLuc 14µM, RORg inh inconclusive
C(=N\Nc1nc2ccccc2s1)/c1ccco1	ELG1 repair inh inconclusive, Gal4-VP16 FLuc inconclusive, RORg inh 11µM, p53 reactivation inconclusive
Cc1ccc(C)c(OCc2nnc(SCC(=O)NC(=O)NCc3ccco3)o2)c1	none
O=C(NC1=NCCS1)C12CC3CC(C1)CC(C(=O)NC1=NCCS1)(C3)C2	ELG1 repair inh 23µM
C[C@@H]1C(=O)CC2C(C)(C)CCC[C@]2(C)[C@@]1(O)CCc1ccoc1 (stereo not given in full)	none (no result: ELG1 repair inh, p53 reactivation, Giardia killer, BRCA1 expr up)
S=C(Nc1ccccn1)NC1CCCC1	none
Cc1ccc(NS(=O)(=O)c2ccc3c(c2)n(C)c(=O)n3C)c(C)c1	none
COc1ccc(-c2c(-c3ccc(OC)c(C)c3O)n[nH]c2C)cc1	Gal4-VP16 FLuc 11µM, RORg inh 11µM
CCc1ccccc1Nc1nc(N)nc(COC(=O)CCS(=O)(=O)c2ccccc2)n1	none (no result: Gal4-VP16 FLuc, RORg inh)
O=C(Nc1ccn(CC(=O)N2CCN(c3ccccn3)CC2)c(=O)n1)OCc1ccccc1	none (no result: Gal4-VP16 FLuc, RORg inh)
Nc1ccc(C(=O)OCc2nc3cc4ccccc4cc3[nH]2)cc1	ELG1 repair inh inconclusive
Cc1ccc(Nc2ncccc2C(N)=O)cc1[N+](=O)[O-]	ELG1 repair inh inconclusive, RORg inh inconclusive, p53 reactivation inconclusive, BRCA1 expr up 5.62µM
COc1ccc(NC(=O)Nc2ccccn2)cc1OC	ELG1 repair inh inconclusive, BRCA1 expr up 13µM
COc1ccc(Nc2nc(C(=O)N3CCc4cc(OC)c(OC)cc4C3)cs2)cc1	ELG1 repair inh 16µM, RORg inh inconclusive
Cc1cccc(NC(=O)c2ccc(S(=O)(=O)N(C)C)cc2)n1	RORg inh inconclusive
COc1ccc2cc([C@H](C)C(=O)N(C)Cc3ccccc3N3CCCC3)ccc2c1	ELG1 repair inh inconclusive, RORg inh inconclusive
CN(C)c1cc(N/N=C/c2ccccc2C(F)(F)F)nc(N(C)C)n1	ELG1 repair inh 16µM
CCN(CC)S(=O)(=O)c1cccc(C(=O)Nc2sc3c(c2C(N)=O)CCCC3)c1	none
CC(C)(C)c1ccc(O)c(O)c1	Gal4-VP16 FLuc inconclusive, RORg inh inconclusive, p53 reactivation inconclusive
S=C(Nc1ccc2c(c1)OCCO2)Nc1ccccc1Cl	ELG1 repair inh inconclusive, Gal4-VP16 FLuc inconclusive, RORg inh inconclusive
COc1ccc(Nc2nc(N)nc(CSC(=S)N3CCCCC3)n2)cc1	ELG1 repair inh inconclusive, Gal4-VP16 FLuc inconclusive, RORg inh inconclusive
Cc1ccccc1-n1c(C)cc(/C=C(\C#N)C(=O)NCC2CCCO2)c1C (stereo not given)	ELG1 repair inh inconclusive, p53 reactivation inconclusive, BRCA1 expr up 14.1µM
COc1cc(Br)c(CCNC(=O)c2ccco2)cc1OC	none
O=C(Nc1ccc2c(c1)OCCO2)N1CCN(Cc2ccccc2)CC1	ELG1 repair inh inconclusive, BRCA1 expr up 13µM
C=CCc1cccc(C2Nc3ccccc3C(=O)N2O)c1O (stereo not given)	ELG1 repair inh inconclusive, Gal4-VP16 FLuc inconclusive, RORg inh 7.1µM
COc1cc2c(cc1N)-c1ccc(N)cc1C2	BRCA1 expr up 7.9µM (no result: ELG1 repair inh, Gal4-VP16 FLuc, RORg inh, p53 reactivation)
O=C1/C(=C/c2ccncc2)SC(=S)N1C1CCS(=O)(=O)C1 (stereo not given)	ELG1 repair inh inconclusive, Gal4-VP16 FLuc inconclusive, RORg inh 11µM
O=S(=O)([N-]c1nc2ccccc2nc1-n1cc[n+](Cc2ccccc2)c1)c1ccc(Cl)cc1	ELG1 repair inh inconclusive
CCC(C)NC(=O)CC(NS(=O)(=O)c1ccc(C)cc1)c1ccc(OC)cc1 (stereo not given)	none
CC(=O)NC(c1ccc(F)c(F)c1)c1nc(-c2cccc(C(F)(F)F)c2)cs1 (stereo not given)	none (no result: ELG1 repair inh, Gal4-VP16 FLuc, RORg inh, p53 reactivation, Giardia killer)
COc1ccc(-n2nc3c(c2NC(=O)CC(C)C)CS(=O)C3)cc1 (stereo not given)	none
CC(=O)NCCc1nc2cc(NC(=O)c3cccc([N+](=O)[O-])c3)ccc2n1C	ELG1 repair inh inconclusive, BRCA1 expr up 5.6µM
CCCC1C2C(=O)N(c3ccc(OC)cc3)C(=O)C2ON1c1ccccc1 (stereo not given)	none
COc1ccc(-c2nnc(NC(=O)c3ccc(S(=O)(=O)N4CCc5ccccc5C4)cc3)o2)cc1	ELG1 repair inh inconclusive, Gal4-VP16 FLuc 0.251µM, RORg inh 0.126µM
O=C(N/N=C\c1ccc2c(c1)OCO2)c1ccco1	ELG1 repair inh inconclusive, p53 reactivation inconclusive, BRCA1 expr up 3.2µM
O=C(NNC(=O)c1cc2ccccc2oc1=O)c1ccccc1	ELG1 repair inh inconclusive, BRCA1 expr up inconclusive (no result: p53 reactivation)
S=c1[nH]nc(-c2ccc3c(c2)OCO3)n1-c1ccccc1	ELG1 repair inh inconclusive, Gal4-VP16 FLuc 11µM, RORg inh 8.9µM
CCOc1ccc(NC(=S)N(CCN2CCOCC2)Cc2ccc3c(c2)CCCN3CC)cc1	ELG1 repair inh inconclusive, Gal4-VP16 FLuc inconclusive, RORg inh 6.3µM
COCCNC(=O)C1CC(c2cccc(F)c2)=NO1 (stereo not given)	none
COc1cc(/C=C/c2nc3ccccc3c(=O)[nH]2)cc(OC)c1OC	none
Cc1cc(C)c2nc(N3CCC(C(=O)NCc4ccccn4)CC3)sc2c1	ELG1 repair inh inconclusive, RORg inh inconclusive, BRCA1 expr up 3.98µM
CCc1nnc(NC(=O)c2ccc(NC(=O)C(C)C)cc2)s1	ELG1 repair inh inconclusive, BRCA1 expr up 11µM
